PubChem BioAssay (NCI)
Where “and” joins values, the source holds several entries; their conditions need not be identical. Identical values can stand only once. The panel holds about 83,000 compounds, 20% with a hit somewhere; the sample as a whole holds those more often.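 Activity criterion: percent growth below 10, measured after cells in 96-well plates were exposed to a single compound concentration for 48 hours.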 A number with no mark means an inactive call. Calls of active or inactive are those of the source.

Columns and labels:
Experiment in all cases: NCI-60 one-dose screen, 48 h (100 = growth as untreated, 0 = no growth, -100 = all killed)
Conditions in all cases: 10 µM unless noted
DU-145 prostate = system: DU-145 prostate
K-562 leukemia = system: K-562 leukemia
MALME-3M melanoma = system: MALME-3M melanoma
MDA-MB-231 breast = system: MDA-MB-231 breast
RXF 393 renal = system: RXF 393 renal
SF-268 CNS = system: SF-268 CNS
SF-295 CNS = system: SF-295 CNS
SF-539 CNS = system: SF-539 CNS
M14 melanoma = system: M14 melanoma
UACC-257 melanoma = system: UACC-257 melanoma

c1ccc2c(c1)O[As](O[As]1Oc3ccccc3O1)O2
growth (DU-145 prostate): 60.6%
growth (K-562 leukemia): 5.83% (active)
growth (MALME-3M melanoma): -7.18% (active)
growth (MDA-MB-231 breast): 62%
growth (RXF 393 renal): 42.4%
growth (SF-268 CNS): 19.2%
growth (SF-295 CNS): 99.3%
growth (SF-539 CNS): -32.9% (active)
growth (M14 melanoma): 52.2%

O=[N+]([O-])c1ccc(OCc2ccc(S(=O)(=O)F)c(Cl)c2)c(Cl)c1
growth (DU-145 prostate): 118%
growth (K-562 leukemia): 99%
growth (MALME-3M melanoma): 98.6%
growth (MDA-MB-231 breast): 85.9%
growth (RXF 393 renal): 114%
growth (SF-268 CNS): 95.8%
growth (SF-295 CNS): 106%
growth (SF-539 CNS): 93.6%
growth (UACC-257 melanoma): 118%
growth (M14 melanoma): 96.9%

Cc1cc(N)ccc1N
growth (DU-145 prostate): 115%
growth (K-562 leukemia): 105%
growth (MALME-3M melanoma): 105%
growth (RXF 393 renal): 103%
growth (SF-268 CNS): 103%
growth (SF-295 CNS): 108%
growth (SF-539 CNS): 95.8%
growth (UACC-257 melanoma): 97.2%
growth (M14 melanoma): 104%

COC(=O)CCP(CCC(=O)OC)c1ccccc1
growth (DU-145 prostate): 110%
growth (K-562 leukemia): 111%
growth (MDA-MB-231 breast): 117%
growth (RXF 393 renal): 108%
growth (SF-268 CNS): 103%
growth (SF-295 CNS): 99.4%
growth (SF-539 CNS): 101%
growth (UACC-257 melanoma): 99.7%

COc1ccc(N)cc1OC
growth (K-562 leukemia): 129%
growth (MALME-3M melanoma): 129%
growth (MDA-MB-231 breast): 87.1%
growth (RXF 393 renal): 125%
growth (SF-268 CNS): 106%
growth (SF-295 CNS): 93.9%
growth (SF-539 CNS): 110%
growth (UACC-257 melanoma): 107%

O=[N+]([O-])c1ccc(CI)cc1
growth (DU-145 prostate): 105%
growth (K-562 leukemia): 12.3%
growth (MALME-3M melanoma): 85.6%
growth (MDA-MB-231 breast): 102%
growth (SF-268 CNS): 84%
growth (SF-295 CNS): 110%
growth (SF-539 CNS): 56.9%
growth (UACC-257 melanoma): 80.9%
growth (M14 melanoma): 71.6%

Cc1cc[n+](CCc2ccccc2)cc1
growth (DU-145 prostate): 95.3% and 115%
growth (K-562 leukemia): 85.7% and 89.1%
growth (MALME-3M melanoma): 75.4% and 88.6%
growth (MDA-MB-231 breast): 115% and 117%
growth (SF-268 CNS): 98.6% and 108%
growth (SF-295 CNS): 111% and 97.7%
growth (SF-539 CNS): 97.5% and 107%
growth (UACC-257 melanoma): 103% and 95%
growth (M14 melanoma): 97.2% and 105%

NC1CN2CCC1CC2 (stereo unspecified)
growth (K-562 leukemia): 87.6%
growth (MALME-3M melanoma): 105%
growth (MDA-MB-231 breast): 98.3%
growth (RXF 393 renal): 103%
growth (SF-268 CNS): 97.2%
growth (SF-295 CNS): 95.9%
growth (SF-539 CNS): 95.6%
growth (UACC-257 melanoma): 101%
growth (M14 melanoma): 97.8%

COC12CC3C4=CCOC5CC(=O)N6c7ccccc7C1(CCN2C4)C6C53 (stereo unspecified)
growth (DU-145 prostate): 117%
growth (MALME-3M melanoma): 112%
growth (MDA-MB-231 breast): 106%
growth (RXF 393 renal): 129%
growth (SF-268 CNS): 111%
growth (SF-295 CNS): 111%
growth (SF-539 CNS): 100%
growth (UACC-257 melanoma): 84%

CC1=C2[C@H]3OC(=O)[C@@H](C)[C@@H]3CC[C@@]2(C)C=CC1=O
growth (DU-145 prostate): 109%
growth (K-562 leukemia): 110%
growth (MALME-3M melanoma): 87.3%
growth (MDA-MB-231 breast): 112%
growth (SF-268 CNS): 107%
growth (SF-295 CNS): 106%
growth (SF-539 CNS): 83.3%
growth (M14 melanoma): 120%

CCOC(=O)c1ccccc1C(=O)OCC
growth (DU-145 prostate): 118%
growth (MALME-3M melanoma): 102%
growth (MDA-MB-231 breast): 93.3%
growth (RXF 393 renal): 121%
growth (SF-268 CNS): 110%
growth (SF-295 CNS): 83.5%
growth (SF-539 CNS): 107%
growth (UACC-257 melanoma): 91.3%
growth (M14 melanoma): 103%

O=[N+]([O-])c1cc(Br)c(O)c(Br)c1
growth (K-562 leukemia): 123%
growth (MDA-MB-231 breast): 103%
growth (RXF 393 renal): 90.2%
growth (SF-295 CNS): 100%
growth (SF-539 CNS): 108%
growth (UACC-257 melanoma): 95.4%
growth (M14 melanoma): 111%

CN1C2CCC1[C@@H](COC(=O)c1ccccc1)[C@@H](O)C2 (stereo partly specified)
growth (DU-145 prostate): 112%
growth (K-562 leukemia): 81.3%
growth (MALME-3M melanoma): 129%
growth (MDA-MB-231 breast): 103%
growth (SF-268 CNS): 108%
growth (SF-295 CNS): 112%
growth (SF-539 CNS): 103%
growth (UACC-257 melanoma): 97.1%
growth (M14 melanoma): 100%

CC1(C)CN=C(NN=C(/C=C/c2ccc(C(F)(F)F)cc2)/C=C/c2ccc(C(F)(F)F)cc2)NC1
growth (DU-145 prostate): -13.7% (active)
growth (K-562 leukemia): -37.5% (active)
growth (MALME-3M melanoma): -58.8% (active)
growth (MDA-MB-231 breast): -83.1% (active)
growth (SF-268 CNS): -34.5% (active)
growth (SF-295 CNS): -70.8% (active)
growth (SF-539 CNS): -78.4% (active)
growth (UACC-257 melanoma): -45.9% (active)

CC1=CC(=O)CCC12CCOC2=O (stereo unspecified)
growth (DU-145 prostate): 106%
growth (K-562 leukemia): 97.1%
growth (MALME-3M melanoma): 89.9%
growth (RXF 393 renal): 108%
growth (SF-268 CNS): 103%
growth (SF-295 CNS): 95.8%
growth (SF-539 CNS): 92.9%
growth (UACC-257 melanoma): 97.9%

CCCCOC(N)=O
growth (DU-145 prostate): 109%
growth (K-562 leukemia): 102%
growth (MDA-MB-231 breast): 109%
growth (SF-268 CNS): 104%
growth (SF-295 CNS): 105%
growth (SF-539 CNS): 109%
growth (UACC-257 melanoma): 110%
growth (M14 melanoma): 97.5%

O=S1(=O)OCCO1
growth (DU-145 prostate): 104%
growth (K-562 leukemia): 99.1%
growth (MALME-3M melanoma): 88.8%
growth (RXF 393 renal): 103%
growth (SF-268 CNS): 98.2%
growth (SF-295 CNS): 98.3%
growth (SF-539 CNS): 95.1%
growth (UACC-257 melanoma): 96.7%
growth (M14 melanoma): 103%

CCCn1cc2c3c(cccc31)[C@H]1C[C@@H](C)CN(C)[C@@H]1C2
growth (DU-145 prostate): 99.8%
growth (MDA-MB-231 breast): 78.3%
growth (RXF 393 renal): 86.6%
growth (SF-268 CNS): 94.8%
growth (SF-539 CNS): 85.1%
growth (UACC-257 melanoma): 78.6%
growth (M14 melanoma): 89.3%

O=S(=O)(F)c1cccc(Cl)c1C[P+](c1ccccc1)(c1ccccc1)c1ccccc1
growth (DU-145 prostate): 109%
growth (K-562 leukemia): 77.2%
growth (MALME-3M melanoma): 90.4%
growth (MDA-MB-231 breast): 98.6%
growth (SF-268 CNS): 105%
growth (SF-295 CNS): 92.3%
growth (SF-539 CNS): 103%
growth (UACC-257 melanoma): 89.7%
growth (M14 melanoma): 102%

ClCc1ccc(Cl)c(Cl)c1
growth (DU-145 prostate): 106%
growth (K-562 leukemia): 107%
growth (MALME-3M melanoma): 83%
growth (MDA-MB-231 breast): 108%
growth (SF-268 CNS): 101%
growth (SF-295 CNS): 94.4%
growth (SF-539 CNS): 99.6%
growth (UACC-257 melanoma): 98.3%

O=C(O)C(Br)CBr (stereo unspecified)
growth (DU-145 prostate): 106%
growth (K-562 leukemia): 104%
growth (MDA-MB-231 breast): 126%
growth (SF-268 CNS): 103%
growth (SF-295 CNS): 98.1%
growth (SF-539 CNS): 98.5%
growth (UACC-257 melanoma): 97.7%

N#CC(C#N)=C(C#N)C#N
growth (DU-145 prostate): 110%
growth (K-562 leukemia): 108%
growth (MALME-3M melanoma): 108%
growth (MDA-MB-231 breast): 106%
growth (RXF 393 renal): 111%
growth (SF-268 CNS): 96%
growth (SF-539 CNS): 93.7%
growth (UACC-257 melanoma): 97.8%
growth (M14 melanoma): 102%

O=C(O)c1cc([N+](=O)[O-])cc([N+](=O)[O-])c1
growth (DU-145 prostate): 109%
growth (K-562 leukemia): 116%
growth (MALME-3M melanoma): 109%
growth (MDA-MB-231 breast): 120%
growth (SF-268 CNS): 97%
growth (SF-295 CNS): 101%
growth (SF-539 CNS): 104%
growth (UACC-257 melanoma): 61.8%
growth (M14 melanoma): 95.9%

c1ccc(CCN2CCCCC2)nc1
growth (K-562 leukemia): 97.6%
growth (MALME-3M melanoma): 141%
growth (MDA-MB-231 breast): 97.8%
growth (RXF 393 renal): 114%
growth (SF-268 CNS): 103%
growth (SF-295 CNS): 98%
growth (SF-539 CNS): 102%
growth (UACC-257 melanoma): 108%
growth (M14 melanoma): 99.5%

O=C(O)c1ccc(=O)[nH]c1
growth (DU-145 prostate): 114% and 111%
growth (K-562 leukemia): 102% and 89.2%
growth (MALME-3M melanoma): 109% and 104%
growth (MDA-MB-231 breast): 102% and 104%
growth (SF-268 CNS): 101% and 104%
growth (SF-295 CNS): 113% and 96.2%
growth (SF-539 CNS): 89.5% and 98.2%
growth (M14 melanoma): 102% and 95.8%
